Reference: PubChem BioAssay AID2165 (The Scripps Research Institute Molecular Screening Center, 2009)
Unmarked numbers belong to inactive results. Activity calls are given as the source filed them. Cut-off read from the data, not from the text of the source: active = IC50 below about 9 µM; inactive = the rest.

System: Ba/F3 Cytotoxicity
Test: JAK2V617F project follow-up: kinase, reporter, cytotoxicity – HEL and Ba/F3 cells, late-stage follow-up (AID 2165)
Details: JAK2V617F panel: kinase, IRF1 reporter

SMILES	IC50
Cc1[nH]c(=O)c(C(=O)/C=C/c2ccccc2F)c2c1CCCC2	0.43 µM (active)
Cc1[nH]c(=O)c(C(=O)C=Cc2ccc(Cl)cc2)c2c1CCCC2	2.48 µM (active)
N#CC(=Cc1ccc(O)c(O)c1)C(=S)NCc1ccccc1	1.09 µM (active)
COCCOc1cc2ncnc(Nc3cccc(C#Cc4ccc(O)cc4)c3)c2cc1OCCOC	3.68 µM (active)
Cc1ccc(O)c(NC(=O)COc2ccc(Br)cc2)c1	2.43 µM (active)
COc1cc(C=C(C#N)C(N)=O)cc(CSc2ccccc2)c1O	> 40 µM
O=C(NCCc1cccnc1)C1CCC(=O)N(CCc2cccc(F)c2)C1 (stereo not given)	> 40 µM
COc1cc2ncnc(N[C@H](C)c3ccccc3)c2cc1OC	3.19 µM (active)
Cc1[nH]c(=O)c(C(=O)C=Cc2ccc(C(C)C)cc2)c2c1CCCC2	2.74 µM (active)
CCC(C)Nc1ncnc2cc(OC)c(OC)cc12 (stereo not given)	> 40 µM
COc1cc2ncc(-c3ccccc3)nc2cc1OC	> 40 µM
N#C/C(=C\c1ccc(O)c(O)c1)C(=O)NCCCCc1ccccc1	0.33 µM (active)
N#C/C(=C\c1ccc(O)c(O)c1)C(=O)NCCc1ccccc1	0.3 µM (active)
COc1ccc(C)cc1NC(=O)Nc1ccc(Br)cn1	> 40 µM
CCC(C)c1ccc(OCC(=O)Nc2cc(C)ccc2O)cc1 (stereo not given)	6.47 µM (active)
COc1ccc(C=CC(=O)c2c3c(c(C)[nH]c2=O)CCCC3)cc1	4.38 µM (active)
Cc1ccc(O)c(NC(=O)COc2ccc(C)c(C)c2)c1	5.02 µM (active)
Clc1cccc(Nc2ncnc3ccccc23)c1	> 40 µM
Cc1cccc(OCC(=O)Nc2ccc(C)c(C)c2)c1	> 40 µM
Cc1nnc(NC(=O)COc2ccccc2)s1	> 40 µM
